Data from PubChem BioAssay.
Several values for one entry are separate records, joined by “and”; a condition that tells them apart may be missing. Equal entries are not always repeated. Activity calls are given as the source filed them.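 The calls were made as follows, unless noted: active = thallium flux through the channel raised or lowered by more than 3 SD from vehicle-only wells, actives on both sides; inactive = the rest.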

Assays:
[1] = P. berghei load reduction in hepatocytes – cell-based, HepG2, luciferase luminescence, HepG2 viability, primary screen (AID 624349; in the data active = parasite load remaining mostly below about 12%, no sharp cut-off; inactive = mostly above about 10%;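 also: 100% = mean of DMSO negative control wells on the same plate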); conditions: P. berghei liver stage in HepG2, luciferase luminescence, concentration not given here; parasite load remaining: stronger effect = lower value; viability: measured here: HepG2 viability without parasites
[2] = signal quenchers or enhancers, Cy5 substrate/SSB – biochemical, NIH Clinical Collection, E. coli SSB, artefact control for HCV NS3 helicase inhibitor project (AID 743268; call rule not given here); conditions: Cy5-oligo bound E. coli SSB, fluorescence interference
[3] = system: Hepatitis C virus NS3 helicase; assay: blockers of NS3h binding to DNA – biochemical, fluorescence polarization, NIH Clinical Collection, primary screen (AID 743270; call rule not given here); conditions: NS3 helicase binding to Cy5-dT15 DNA, stronger effect = higher value, concentration not given here
[4] = molecular target: Single-stranded DNA-binding protein (Escherichia coli (strain K12)) (UniProt P0AGE0); assay: SSB-ssDNA binding inhibitors – biochemical, fluorescence polarization, NIH Clinical Collection, counter-screen for HCV NS3 helicase inhibitor project (AID 743271; in the data active = inhibition above about 28%); conditions: E. coli SSB-DNA binding, stronger effect = higher value, concentration not given here
[5] = compounds distorting NS3 helicase fluorescence signal – biochemical, NIH Clinical Collection, artefact control for HCV NS3 helicase inhibitor project (AID 743272; call rule not given here;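 also: HCV NS3 helicase with a Cy5 labelled single stranded DNA probe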); conditions: fluorescence interference counterscreen, HCV NS3 helicase assay; stronger effect = lower value
[6] = modulation of C. elegans fzo-1 (AID 1259413; call rule not given here;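 also: fzo-1 mutant C. elegans worms in liquid wells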); conditions: C. elegans fzo-1 modulator screen, mean read-out; stronger effect = higher value
[7] = EMT-state selective cytotoxicity in co-culture – imaging, PC-3E GFP, TEM4-18 mCherry, primary screen (AID 1345086;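 active = compounds killing one labelled cell type while sparing the other, by normalised counts and ratio limits, not self-fluorescent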;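 as to all read-outs here: cells exposed to compound for 72 h before imaging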;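 as to red/green cell ratio (normalised): normalised mesenchymal count divided by normalised epithelial count so high means epithelial killing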); conditions: PC-3E GFP / TEM4-18 mCherry co-culture, imaging cell counts, at 1 µM; for red/green cell ratio (normalised): actives lie on both sides, counts scaled to control wells, 1 = unselective
[8] = viability loss with induced miR-34 in A549 – imaging, A549 dox-inducible miR-34, nuclei and caspase counts, primary screen (AID 1347080;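 active = compounds whose cell count with miR-34 switched on is under 0.7 times the count with it off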); conditions: A549 miR-34 inducible, Hoechst nuclei count, 48 h
[9] = MELAS cybrid and Rieske KO viability enhancers – cell-based, MELAS cybrids, Rieske KO mouse fibroblasts, CellTiter-Glo, primary screen (AID 1508586;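 active = mean z-score across replicates of 1.96 or higher in either the MELAS or the Rieske mutant cell line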;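 also: z relative to plate mean and SD of compound and empty wells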); conditions: low glucose
F380Y = assay: BK channel mutant inhibitors and activators – cell-based, U2OS BacMam, thallium flux, beta subunits, selectivity assay, profiling panel (AID 1259406); conditions: U2OS BacMam BK variants, at 30 µM;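 also: initial slope of Thallos dye fluorescence rise after thallium is added; log ratio against the mean of 0.3% DMSO vehicle wells on the same plate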
F380Y/beta1 = assay: as above; conditions: U2OS BacMam BK variants, at 30 µM
F380Y/beta2Delta = assay: as above; conditions: U2OS BacMam BK variants, at 30 µM
F380Y/beta4 = assay: as above; conditions: U2OS BacMam BK variants, at 30 µM
[10] = molecular target: Calcium-activated potassium channel subunit alpha-1 (Homo sapiens) + Leucine-rich repeat-containing protein 26 (Homo sapiens) (UniProt Q12791+Q2I0M4); assay: as above; conditions: U2OS BacMam BK variants, F380Y/Slo1WT/gamma1, at 30 µM
R275C = assay: as above; conditions: U2OS BacMam BK variants, at 30 µM
R275C/beta1 = assay: as above; conditions: U2OS BacMam BK variants, at 30 µM
R275C/beta2Delta = assay: as above; conditions: U2OS BacMam BK variants, at 30 µM
R275C/beta4 = assay: as above; conditions: U2OS BacMam BK variants, at 30 µM
R275C/Slo1WT/beta2 = assay: as above; conditions: U2OS BacMam BK variants, at 30 µM
[11] = drug combination growth inhibition, ovarian cancer – cell-based, oncology-focused library, rucaparib conditional, profiling panel (AID 1508598;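 active = normalized viability below 100% at a tested concentration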); conditions: patient-derived ovarian cancer cells, CellTiter-Glo viability, 144 h, stronger effect = lower value
[12] = measured here: epithelial PC-3E GFP cell survival
[13] = measured here: mesenchymal TEM4-18 mCherry cell survival
[14] = stronger effect = lower value, cell number ratio, induced over uninduced
[15] = measured here: relative caspase fold change +Dox/-Dox
[16] = measured here: total cells with miR-34 induction, stronger effect = lower value
[17] = measured here: total cells without miR-34 induction
[18] = MELAS cybrid survival, CellTiter-Glo 48 h, stronger effect = higher value
[19] = Rieske KO mouse fibroblast survival, CellTiter-Glo 72 h

Calcium-activated potassium channel subunit alpha-1 (Homo sapiens) + Leucine-rich repeat-containing protein 26 (Homo sapiens), sequence (Q2I0M4 whole entry, looked up, one chain of several): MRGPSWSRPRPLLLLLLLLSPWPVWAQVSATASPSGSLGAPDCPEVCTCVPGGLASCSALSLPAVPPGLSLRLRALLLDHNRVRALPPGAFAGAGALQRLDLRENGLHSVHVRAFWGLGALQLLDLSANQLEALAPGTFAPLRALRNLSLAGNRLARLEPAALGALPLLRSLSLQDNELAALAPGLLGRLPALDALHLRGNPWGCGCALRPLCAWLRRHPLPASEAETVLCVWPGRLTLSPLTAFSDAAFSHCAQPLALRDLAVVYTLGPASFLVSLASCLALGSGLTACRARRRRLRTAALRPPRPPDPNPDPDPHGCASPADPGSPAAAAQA

COc1ccc2[nH]c(S(=O)Cc3ncc(C)c(OC)c3C)nc2c1 (centres undefined)
0.0948: z-score [9, 19]
1.73 and 0.384: fold change [8, 15]
0.92: normalised cell number [7, 13]
78.3%: viability [1]
inactive: parasite load remaining [1] 75.4% | fluorescence ratio [2] 1.05 | inhibition [3] -1.19% | inhibition [4] -0.1% | fluorescence ratio [5] 1.01 | mean signal [6] 220 | red/green cell ratio (normalised) [7] 0.83 | fold change [8, 14] 1.06 and 1.02 | z-score [9, 18] -0.201 | log fold change Tl+ flux (F380Y) 0.0414 | log fold change Tl+ flux (F380Y/beta1) 0.0445 | log fold change Tl+ flux (F380Y/beta2Delta) -0.007 | log fold change Tl+ flux (F380Y/beta4) 0.0255 | log fold change Tl+ flux [10] 0.0493 | log fold change Tl+ flux (R275C) -0.061 | log fold change Tl+ flux (R275C/beta1) 0.0126 | log fold change Tl+ flux (R275C/beta2Delta) 0.00561 | log fold change Tl+ flux (R275C/beta4) 0.0354 | log fold change Tl+ flux (R275C/Slo1WT/beta2) 0.0116
9290 and 8180: cell count [8, 16]
1.11: normalised cell number [7, 12]
8760 and 8050: cell count [8, 17]

CCOC(=O)c1cnc(C(F)(F)F)nc1NN=Cc1c(Cl)cccc1Cl
active: log fold change Tl+ flux (R275C) -0.0944 | log fold change Tl+ flux (R275C/beta1) -0.124
inactive: log fold change Tl+ flux (F380Y) -0.0741 | log fold change Tl+ flux (F380Y/beta1) 0.0122 | log fold change Tl+ flux (F380Y/beta2Delta) -0.0116 | log fold change Tl+ flux (F380Y/beta4) 0.00688 | log fold change Tl+ flux [10] -0.0599 | log fold change Tl+ flux (R275C/beta2Delta) -0.0798 | log fold change Tl+ flux (R275C/beta4) -0.0487 | log fold change Tl+ flux (R275C/Slo1WT/beta2) -0.0141

O=C(c1ccc(OCCN2CCCCC2)cc1)c1c(-c2ccc(O)cc2)sc2cc(O)ccc12
0.306 and -0.238 and 0.0318: z-score [9, 19]
active: fluorescence ratio [5] 0.8 | viability ([11]; at 0.00122 µM, OCI-P5x cells, with rucaparib 20 µM, 100% = cells with rucaparib alone) 97.6% | viability ([11]; at 0.00488 µM, OCI-P5x cells, with rucaparib 20 µM, 100% = cells with rucaparib alone) 79.4% | viability ([11]; at 0.00488 µM, OCI-P5x cells, without rucaparib) 94.8% | viability ([11]; at 0.0195 µM, OCI-P5x cells, with rucaparib 20 µM, 100% = cells with rucaparib alone) 90% | viability ([11]; at 0.0195 µM, OCI-P5x cells, without rucaparib) 94.3% | viability ([11]; at 1.25 µM, OCI-P5x cells, with rucaparib 20 µM, 100% = cells with rucaparib alone) 89.1% | viability ([11]; at 5 µM, OCI-P5x cells, with rucaparib 20 µM, 100% = cells with rucaparib alone) 40% | viability ([11]; at 5 µM, OCI-P5x cells, without rucaparib) 63.8%
inactive: fluorescence ratio [2] 1.04 | inhibition [3] -7.73% | inhibition [4] 4.1% | mean signal [6] 205 | red/green cell ratio (normalised) [7] 1.03 | z-score [9, 18] -0.537 and -0.644 and -0.85 | viability ([11]; at 0.000305 µM, OCI-C5x cells, with rucaparib 10 µM, 100% = cells with rucaparib alone) 108% | viability ([11]; at 0.000305 µM, OCI-C5x cells, without rucaparib) 112% | viability ([11]; at 0.000305 µM, OCI-P5x cells, with rucaparib 20 µM, 100% = cells with rucaparib alone) 101% | viability ([11]; at 0.000305 µM, OCI-P5x cells, without rucaparib) 110% | viability ([11]; at 0.00122 µM, OCI-C5x cells, with rucaparib 10 µM, 100% = cells with rucaparib alone) 116% | viability ([11]; at 0.00122 µM, OCI-C5x cells, without rucaparib) 116% | viability ([11]; at 0.00122 µM, OCI-P5x cells, without rucaparib) 103% | viability ([11]; at 0.00488 µM, OCI-C5x cells, with rucaparib 10 µM, 100% = cells with rucaparib alone) 131% | viability ([11]; at 0.00488 µM, OCI-C5x cells, without rucaparib) 107% | viability ([11]; at 0.0195 µM, OCI-C5x cells, with rucaparib 10 µM, 100% = cells with rucaparib alone) 113% | viability ([11]; at 0.0195 µM, OCI-C5x cells, without rucaparib) 110% | viability ([11]; at 0.0781 µM, OCI-C5x cells, with rucaparib 10 µM, 100% = cells with rucaparib alone) 121% | viability ([11]; at 0.0781 µM, OCI-C5x cells, without rucaparib) 107% | viability ([11]; at 0.0781 µM, OCI-P5x cells, with rucaparib 20 µM, 100% = cells with rucaparib alone) 118% | viability ([11]; at 0.0781 µM, OCI-P5x cells, without rucaparib) 125% | viability ([11]; at 0.313 µM, OCI-C5x cells, with rucaparib 10 µM, 100% = cells with rucaparib alone) 114% | viability ([11]; at 0.313 µM, OCI-C5x cells, without rucaparib) 118% | viability ([11]; at 0.313 µM, OCI-P5x cells, with rucaparib 20 µM, 100% = cells with rucaparib alone) 105% | viability ([11]; at 0.313 µM, OCI-P5x cells, without rucaparib) 104% | viability ([11]; at 1.25 µM, OCI-C5x cells, with rucaparib 10 µM, 100% = cells with rucaparib alone) 134% | viability ([11]; at 1.25 µM, OCI-C5x cells, without rucaparib) 117% | viability ([11]; at 1.25 µM, OCI-P5x cells, without rucaparib) 101% | viability ([11]; at 5 µM, OCI-C5x cells, with rucaparib 10 µM, 100% = cells with rucaparib alone) 124% | viability ([11]; at 5 µM, OCI-C5x cells, without rucaparib) 109% | log fold change Tl+ flux (F380Y) 0.0852 | log fold change Tl+ flux (F380Y/beta1) 0.00638 | log fold change Tl+ flux (F380Y/beta2Delta) 0.0463 | log fold change Tl+ flux (F380Y/beta4) 0.0721 | log fold change Tl+ flux [10] -0.00263 | log fold change Tl+ flux (R275C) 0.0285 | log fold change Tl+ flux (R275C/beta1) 0.00107 | log fold change Tl+ flux (R275C/beta2Delta) 0.0378 | log fold change Tl+ flux (R275C/beta4) 0.0617 | log fold change Tl+ flux (R275C/Slo1WT/beta2) -0.0543
0.9: normalised cell number [7, 12]
0.93: normalised cell number [7, 13]

Cc1cnc(C(=O)NCCc2ccc(S(=O)(=O)NC(=O)NC3CCCCC3)cc2)cn1
0.93: normalised cell number [7, 13]
inactive: fluorescence ratio [2] 1.05 | inhibition [3] -5% | inhibition [4] -2% | fluorescence ratio [5] 0.98 | mean signal [6] 228 | red/green cell ratio (normalised) [7] 1.07 | z-score [9, 18] 0.0771 and 0.00808 and -0.837 | log fold change Tl+ flux (F380Y) -0.0483 | log fold change Tl+ flux (F380Y/beta1) -0.0347 | log fold change Tl+ flux (F380Y/beta2Delta) -0.0103 | log fold change Tl+ flux (F380Y/beta4) 0.0321 | log fold change Tl+ flux [10] -0.0267 | log fold change Tl+ flux (R275C) 0.0214 | log fold change Tl+ flux (R275C/beta1) 0.0314 | log fold change Tl+ flux (R275C/beta2Delta) 0.0193 | log fold change Tl+ flux (R275C/beta4) 0.0322 | log fold change Tl+ flux (R275C/Slo1WT/beta2) 0.0429
0.368 and 0.143 and -0.894: z-score [9, 19]
0.87: normalised cell number [7, 12]

C/C(=C\C(=O)OCCCCCCCCC(=O)O)C[C@@H]1OC[C@H](C[C@@H]2O[C@H]2[C@@H](C)[C@H](C)O)[C@@H](O)[C@H]1O
116%: viability [1]
inactive: parasite load remaining [1] 65% | fluorescence ratio [2] 1.04 | inhibition [3] -4.09% | inhibition [4] -5.05% | fluorescence ratio [5] 1.03 | mean signal [6] 235 | red/green cell ratio (normalised) [7] 1 | fold change [8, 14] 0.967 | z-score [9, 18] -3.53 | log fold change Tl+ flux (F380Y) 0.0421 | log fold change Tl+ flux (F380Y/beta1) -0.0188 | log fold change Tl+ flux (F380Y/beta2Delta) 0.0619 | log fold change Tl+ flux (F380Y/beta4) 0.0116 | log fold change Tl+ flux [10] 0.0402 | log fold change Tl+ flux (R275C) -0.0142 | log fold change Tl+ flux (R275C/beta1) -0.0156 | log fold change Tl+ flux (R275C/beta2Delta) -0.0137 | log fold change Tl+ flux (R275C/beta4) 0.0262 | log fold change Tl+ flux (R275C/Slo1WT/beta2) -0.00127
7890: cell count [8, 16]
8160: cell count [8, 17]
-3.7: z-score [9, 19]
1.08: normalised cell number [7, 12] | normalised cell number [7, 13]
0.766: fold change [8, 15]
